Assay outcomes from PubChem.
LGR2 inh – Drosophila LGR2 receptor signaling inhibition | 380,000 compounds, 0.35% hits | inhibition, % at 9.99 µM | HEK293 LGR2, CRE-luciferase, bursicon-stimulated, 4 h;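 active means drop in luminescence signal, shown as inhibition above about 50% in the replicate tests, limit read from the data, passing the limit was not always enough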;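 further: agonist challenge used bursicon conditioned medium at about half maximal strength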
Peg3 prom inh – inhibitors of Peg3 promoter; HeLa PEG-Prom luciferase reporter, luminescence, overnight; inhibition, % at 20 µM; 360,000 compounds, 1.7% hits;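 active means inhibition of at least 50% at 20 µM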
Mdm2 MdmX PPI – disrupts the human Mdm2-MdmX interaction; O15151+Q00987; SaOS-2 split-luciferase Mdm2/MdmX complementation, luminescence; 330,000 compounds, 3% hits; AID 485346; inhibition, % at 8 µM;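 active means inhibition of at least 50% at 8 µM in the primary screen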
Target sequence (O15151 whole entry, looked up): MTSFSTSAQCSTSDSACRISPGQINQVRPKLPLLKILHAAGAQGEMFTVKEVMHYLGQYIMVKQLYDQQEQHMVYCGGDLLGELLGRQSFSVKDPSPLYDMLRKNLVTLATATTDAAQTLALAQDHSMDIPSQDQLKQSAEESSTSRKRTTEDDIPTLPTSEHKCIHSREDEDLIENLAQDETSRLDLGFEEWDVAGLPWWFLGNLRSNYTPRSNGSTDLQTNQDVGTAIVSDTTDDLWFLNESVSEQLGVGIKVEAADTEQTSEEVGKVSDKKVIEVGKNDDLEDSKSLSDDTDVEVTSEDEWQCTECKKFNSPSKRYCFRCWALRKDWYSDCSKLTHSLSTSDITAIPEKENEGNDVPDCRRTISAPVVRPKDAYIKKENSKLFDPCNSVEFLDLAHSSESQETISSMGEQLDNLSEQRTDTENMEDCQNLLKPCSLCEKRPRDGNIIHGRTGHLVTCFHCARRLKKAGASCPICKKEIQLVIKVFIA
Target sequence (Q00987 whole entry, looked up): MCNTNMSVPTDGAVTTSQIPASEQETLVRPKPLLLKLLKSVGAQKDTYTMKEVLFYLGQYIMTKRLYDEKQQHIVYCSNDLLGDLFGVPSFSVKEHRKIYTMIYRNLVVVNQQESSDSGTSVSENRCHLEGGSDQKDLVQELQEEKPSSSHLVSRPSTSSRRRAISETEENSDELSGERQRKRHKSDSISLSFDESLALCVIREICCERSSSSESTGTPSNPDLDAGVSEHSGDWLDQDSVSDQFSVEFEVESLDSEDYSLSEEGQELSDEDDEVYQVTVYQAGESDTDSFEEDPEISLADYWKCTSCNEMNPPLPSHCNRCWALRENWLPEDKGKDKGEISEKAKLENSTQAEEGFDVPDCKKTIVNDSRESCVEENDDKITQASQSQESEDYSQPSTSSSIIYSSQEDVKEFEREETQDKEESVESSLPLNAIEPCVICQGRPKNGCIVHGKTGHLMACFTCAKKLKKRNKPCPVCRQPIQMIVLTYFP
CF NFkB inh – blocks PAF-induced NF-kB reporter in cystic fibrosis cells; KKLEB NF-kB-GFP reporter, GFP fluorescence overnight; inhibition, % at 5 µM; 360,000 compounds, 0.86% hits;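 active means at least 50% inhibition at 5 µM, scaled per plate between neutral and stimulator controls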;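 further: PAF is a Pseudomonas aeruginosa culture filtrate used as stimulus; plate controls were PAF-stimulated DMSO wells for no effect and unstimulated DMSO wells for full effect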
KKLEB tox – reduces viability of KKLEB cystic fibrosis airway cells; KKLEB CF airway cells viability, ATPlite luminescence, overnight; hits give low values; cells stimulated with P. aeruginosa culture filtrate; activity change (cytotoxicity), % at 5 µM; 360,000 compounds, 0.36% hits; AID 602141;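 active means corrected activity change at or below -50% at 5 µM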
HSP90 inh – blocks HSP90-mediated luciferase refolding in reticulocyte lysate; inhibition, % at 5.6 µM; Rabbit reticulocyte lysate, luciferase refolding luminescence, 3 h; 290,000 compounds, 0.91% hits;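 active means inhibition above the screen-wide mean plus 3 SD, computed separately per campaign, cut at about 16% in these data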;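 further: 0% = DMSO wells and 100% = 60 µM geldanamycin wells; inhibitors lower the luminescence because luciferase stays unfolded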
Active calls of the source: *; nt = not tested or not shown. In the library only some 3.6% were active in any assay of this set; here they are far more common.

SMILES	LGR2 inh	Peg3 prom inh	Mdm2 MdmX PPI	CF NFkB inh	KKLEB tox	HSP90 inh
CCCCn1c(=O)[nH]c(=O)c2c1nc(-c1ccc(C(F)(F)F)cc1)n2C	-3.9	37.0	16.2	17.9	0.7	0.4
CNC(=O)C[C@@H]1CC[C@@H]2[C@H](COC[C@@H](O)CN2Cc2ccc(C(F)(F)F)cc2)O1	1.4	nt	nt	nt	nt	nt
NC(CCc1ccccc1)c1csc(NC(=O)NCCc2ccccc2)n1 (configuration not stated)	0.3	92.6*	nt	-24.2	-4.6	nt
CC(=O)c1cccc(NC(=S)NC(=O)c2ccccc2Cl)c1	-17.6	-40.7	14.9	6.4	-5.3	7.9
O=C(NC(c1ccc(-c2ccccc2)cc1)c1cnccn1)C1CCN(CCCOc2ccccc2)CC1 (configuration not stated)	1.0	102.7*	nt	28.2	-20.5	nt
N=c1n(CCCOc2ccc(Br)cc2)c2ccccc2n1CC(N)=O	-1.8	60.0*	47.0	0.3	-11.2	4.5
CCOC(=O)c1ccc(Nc2cc(C)nc(N3CCOCC3)n2)cc1	nt	54.8*	11.3	18.1	-5.9	-1.7
CC(=O)C1(C)CCC2C3C=C(C)C4=CC(=O)CCC4(C)C3CCC21C (configuration not stated)	21.5	2.7	nt	-1.0	16.3	nt
COc1ccc(CC(N)c2csc(NC(=O)c3cc(C(C)(C)C)nn3Cc3ccccc3)n2)cc1 (configuration not stated)	-4.0	99.7*	nt	57.9*	-51.8*	nt
CCCC/C=C1/CCC(CN(C)C)C1=O (configuration not stated)	nt	98.5*	nt	-24.4	11.9	nt
CCOc1ccc(C(=O)Nc2nnn(CC)n2)cc1	nt	-117.5	-28.3	9.7	0.6	16.3*
C[C@H](CO)N1C[C@H](C)[C@@H](CN(C)S(=O)(=O)c2ccc(Cl)cc2)OCCCC[C@H](C)Oc2ccc(NC(=O)NC3CCCCC3)cc2C1=O	30.0	nt	nt	nt	nt	nt
CC/C(=N/Nc1ccccc1)c1cnnc(-c2ccccc2)n1	nt	18.0	42.2	42.4	-51.1*	2.7
O=C(c1ccco1)N1CCN(c2ncnc3c2[nH]c2ccccc23)CC1	nt	nt	10.5	nt	nt	2.3
C[C@@H]1CN([C@@H](C)CO)C(=O)c2cccc(NC(=O)c3ccc(-c4nccs4)cc3)c2O[C@H]1CN(C)S(=O)(=O)c1ccccc1	-8.3	nt	nt	nt	nt	nt
COc1ccc(OC)c(S(=O)(=O)ON2C(=O)c3ccccc3C2=O)c1	5.5	54.1*	-20.2	-9.9	0.4	-3.7
CCCN1C[C@H](C)[C@@H](OC)CN(C)C(=O)c2cc(NC(=O)c3ccccc3)ccc2OC[C@@H]1C	3.4	nt	nt	nt	nt	nt
O=C1C(=O)N(CCS(=O)(=O)c2ccccc2)c2ccc(Cl)cc21	0.9	64.0*	33.0	-0.1	-8.2	-4.7
COc1cc(C(=O)Oc2cccc(Nc3ncnc4ccccc34)c2)cc(OC)c1OC	85.4*	61.9*	29.3	-0.8	5.5	-3.9
Cc1onc(-c2c(F)cccc2Cl)c1C(=O)Nc1ccc(S(=O)(=O)N2CCOCC2)cc1	15.5	10.6	-8.3	-6.7	-6.4	nt
Cc1ccc(NC(=O)COc2ccccc2[N+](=O)[O-])nc1	53.9*	-62.0	-70.8	-0.2	6.6	9.4
COc1ccc(CC(N)c2csc(NC(=O)C(c3ccccc3)c3ccccc3)n2)cc1 (configuration not stated)	7.3	98.3*	nt	2.0	-4.2	nt
Fc1ccc(Nc2ccc3ccccc3n2)c(F)c1	44.9	-208.7	-310.4	-37.8	3.8	33.8*
C[C@@H]1CN([C@@H](C)CO)C(=O)c2cc(C#CC3(O)CCCC3)cnc2O[C@@H]1CN(C)C(=O)Cc1cccnc1	-2.8	nt	nt	nt	nt	nt
C[C@@H]1CN([C@H](C)CO)C(=O)c2c(c3ccccc3n2C)-c2ccccc2CO[C@@H]1CN(C)Cc1cccc(C(=O)O)c1	3.4	nt	nt	nt	nt	nt
CCCN(CCC)CCNC(=O)c1cc2c(-c3ccc(Cl)cc3)nn(C)c2s1	-19.7	76.3*	23.9	-1.6	-13.8	5.5
CC(C)CNS(=O)(=O)c1ccc(CCC(=O)Nc2ccc3c(c2)OCO3)cc1	nt	19.8	3.3	-3.9	0.4	16.7*
CC(C)CN(C(=O)COC(=O)c1ccc(Br)cc1)c1c(N)n(Cc2ccccc2)c(=O)[nH]c1=O	3.2	63.4*	22.0	-13.8	21.4	nt
C[C@H](CO)N1C[C@H](C)[C@H](CN(C)C)Oc2cc(-c3cccnc3)ccc2S1(=O)=O	3.8	nt	nt	nt	nt	nt
